# Candida biofilm – kills Candida albicans biofilms; C. albicans biofilm + clotrimazole, Alamar Blue; inhibition, % at 6 µM; 85,000 tested, 0.14% active; AID 834;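 active = inhibition above 20%; inactive = inhibition below 20%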;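 note: preformed 24 hr biofilms exposed to compound for 48 hr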
# sEH inhibitor – inhibitors of human soluble epoxide hydrolase | AID 707 | 91,000 tested, 0.34% active | P34913 | recombinant human sEH enzymatic activity assay | inhibition, % at 2 µM; in the data active = inhibition above about 80%
# Target sequence (P34913 whole entry, looked up): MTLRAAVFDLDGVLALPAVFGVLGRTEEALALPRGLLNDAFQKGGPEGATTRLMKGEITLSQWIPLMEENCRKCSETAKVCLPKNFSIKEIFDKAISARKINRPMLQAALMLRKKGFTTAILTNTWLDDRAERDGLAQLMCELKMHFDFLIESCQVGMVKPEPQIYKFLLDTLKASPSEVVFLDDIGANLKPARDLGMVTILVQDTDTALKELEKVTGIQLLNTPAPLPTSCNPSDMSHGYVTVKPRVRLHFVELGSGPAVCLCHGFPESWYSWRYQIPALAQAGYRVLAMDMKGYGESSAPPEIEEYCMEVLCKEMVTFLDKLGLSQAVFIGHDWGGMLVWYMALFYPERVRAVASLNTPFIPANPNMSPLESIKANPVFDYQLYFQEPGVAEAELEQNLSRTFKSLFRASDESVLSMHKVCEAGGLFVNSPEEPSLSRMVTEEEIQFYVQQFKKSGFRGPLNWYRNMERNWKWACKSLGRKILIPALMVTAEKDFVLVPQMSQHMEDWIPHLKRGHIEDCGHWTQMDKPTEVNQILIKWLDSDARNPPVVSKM
# sEH activator – activators of human soluble epoxide hydrolase; P34913; purified human sEH enzymatic activity, activator screen; activation, % at 2 µM; 91,000 tested, 0.04% active; in the data active = activation above about 37%
# MRP resist rev – compounds reversing MRP-mediated drug resistance. H69AR cells + 2 uM doxorubicin, CellTiter-Glo, 72 h. differential viability (reversal), % at 10 µM. 85,000 tested, 0.04% active;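 active = viability drop by adding the cancer drug above about 55%, with treated viability meeting a 40% cutoff, limit read from the data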;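 note: larger differential means the compound sensitizes cells more to doxorubicin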
# MRP1 act – activators of MRP-1. viability increase, % at 10 µM. 140,000 tested, 0.61% active. H69AR cells + doxorubicin, viability rescue, CellTiter-Glo;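 active = viability gain under doxorubicin at or above a set limit, the compound median plus 3 SD, cut at about 4.7% in these data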;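 note: MRP-1 overexpressing cells given doxorubicin 25 µM after compound pretreatment; 18-22 h compound pretreatment then 72 h with doxorubicin before readout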
# Numbers stand for hits; n = inactive; x = no result shown. Compounds with a hit are over-represented: about 0.87% of the library has one in this group of screens.
SMILES,Candida biofilm,sEH inhibitor,sEH activator,MRP resist rev,MRP1 act
OC(Cn1cncn1)(c1ccccc1)c1ccccc1,n,n,n,n,n
COC(=O)N/N=C/c1cc(Cl)cc(Cl)c1OCc1ccc(F)cc1,x,x,x,x,n
CC1=C(C(=O)Nc2ccccc2)C(c2ccc(C)o2)N2C(=O)CSC2=N1 (stereo not given),n,n,n,n,11
CCN(c1ccccc1)c1ncnc2c1cnn2-c1ccccc1,n,n,n,n,n
Cc1c(C(=O)Nc2ccncc2)sc2nc(-c3ccc(F)cc3)cn12,32,x,x,n,n
CC(C)C(=O)N(Cc1cc2ccccc2[nH]c1=O)C(C)C,n,n,n,n,n
CC(C)c1ccc(NC(=O)NC2CCN(CC(=O)Nc3cccc4ccccc34)CC2)cc1,x,90,n,x,n
Cc1ccccc1NC(=O)c1c(-c2ccccc2)noc1C,n,n,n,n,n
Cc1c(C(=O)N2CCc3ccccc3C2)oc2ccc(S(=O)(=O)N3CCCCCC3)cc12,x,x,x,x,n
CC(=O)Nc1cc(Cl)ccc1OS(=O)(=O)c1ccc(C)cc1,x,x,x,x,n
O=C(CN1CCC(NC(=O)c2ccco2)CC1)Nc1cccc2ccccc12,n,n,n,n,n
Cc1ccc(Cn2ccc(NC(=O)c3noc4c3CCCCC4)n2)cc1,n,x,x,n,4.7
Cc1ccc(NC(=O)CSc2ccc3nnc(CCNC(=O)c4ccccc4)n3n2)c(C)c1,x,x,x,x,n
O=C(Nc1cccc([N+](=O)[O-])c1)c1[nH]ncc1Cl,x,x,x,x,6.1
CN(C1CCCCC1)S(=O)(=O)c1ccc(C(=O)O)cc1,25,n,n,n,n
CCCCNC(=O)NNC(=O)COc1cccc(C)c1C,x,x,x,x,n
O=C(CCNS(=O)(=O)c1cccs1)NCc1ccccc1,n,n,n,n,n
COCCNC(=O)CN1CCC(NC(=O)Nc2ccc(C(F)(F)F)cc2)CC1,n,89,n,n,n
O=C(Nc1ccn(Cc2ccccc2F)n1)c1ccc(COc2cc(Cl)ccc2Cl)o1,x,n,n,x,7.0
O=C(NCCC1=CCCCC1)C1CCCN(S(=O)(=O)c2ccccc2)C1 (stereo not given),n,84,n,n,n
Cc1ccc(N/N=C(\C#N)C(=N)N2CCOCC2)cc1,x,x,x,x,6.5
Cc1cc(NC(=O)CSc2ccc(-c3nc4cc(C)c(C)cc4[nH]3)cn2)no1,n,n,n,n,n
Cc1cccc(CC2S/C(=N/c3ccccn3)NC2=O)c1 (stereo not given),n,n,n,n,10
CCOC(=O)C1CCCN(c2c(NCc3ccco3)c(=O)c2=O)C1 (stereo not given),n,x,x,n,n
Cc1ccc(NC(=O)CCSc2nnnn2-c2ccc3c(c2)OCO3)cc1C,n,n,n,n,6.2
SMILES,Candida biofilm,sEH inhibitor,sEH activator,MRP resist rev,MRP1 act
CCOC(=O)N1CCN(c2nc(-c3cccc(OC)c3)cc(C(F)(F)F)n2)CC1,n,n,n,n,8.7
O=C(NCCN1C(=O)S/C(=C/c2ccccc2)C1=O)C1CCCN1C(=O)c1cccs1 (stereo not given),x,x,x,x,7.5
FC(F)(F)c1ccc(Cl)c(N/N=C/c2ccc(N3CCOCC3)s2)c1,x,x,x,x,n
COCCCNC(=O)CCCn1c(=O)[nH]c2ccccc2c1=O,n,n,n,n,n
Cc1cccc(C(=O)c2cnc3ccccc3c2-c2ccccc2)c1,x,n,n,x,5.0
CC1(C)CC(=O)C(C(C2=C(O)CC(C)(C)CC2=O)c2ccc(Br)s2)C(=O)C1 (stereo not given),x,x,x,x,n
O=C(Nc1ccccc1)N1CCCC(c2nc(-c3cccs3)no2)C1 (stereo not given),n,x,x,n,n
CCN(CC)c1ccc(C(=O)N/N=C(\C)c2ccc(O)cc2)cc1,x,x,x,x,n
COC(=O)c1ccc(C(=O)NC(=S)Nc2ccc3nc(SC)sc3c2)cc1,x,x,x,x,n
O=C(NCCc1ccccc1)C1CCN(S(=O)(=O)N2CCCC2)CC1,n,x,x,n,n
O=C(CC(Nc1ccc(F)cc1)C(=O)O)c1ccccc1 (stereo not given),n,n,n,n,n
CC(=O)/C(C#N)=C1\NC(=O)C(Cc2ccccc2)S1 (stereo not given),n,x,x,n,4.9
Brc1ccc(-c2nc3ncccn3c2NC2CCCCC2)o1,n,n,n,58,n
CCOC(=O)CCCCC(=O)c1[nH]c(=O)[nH]c1CSCCO,n,n,n,n,n
Cc1ccc(N(CC(=O)NC2CCCCC2)C(=O)c2ccc(C)s2)cc1,x,81,n,x,n
O=c1nc2s/c(=C\c3ccc(-c4ccccc4[N+](=O)[O-])o3)c(=O)n2nc1-c1ccccc1,x,x,x,x,5.2
CC(=O)N1CCN=C1SCc1ccccc1F,n,x,x,n,5.1
CCCc1nnc(NC(=O)C(CC)OC(=O)c2cc(C)nc3ccccc23)s1 (stereo not given),x,n,n,x,n
O=C1CC(c2nc3ccccc3[nH]2)CN1c1cccc(C(F)(F)F)c1 (stereo not given),n,x,x,n,7.7
S=C(NCCCn1ccnc1)NC1CCCCC1,x,x,x,x,n
CCn1c(COc2ccc(C)cc2)nnc1SCc1nc2ccccc2[nH]1,n,n,n,n,7.6
COc1ccc(C(=O)Nc2ccc(N3CCCC3)cc2)cc1,80,n,n,n,n
Cc1ccc(/C(=N\O)c2oc3c(C)c4oc(=O)cc(C)c4cc3c2C)cc1,x,n,n,n,n
COc1ccc(C(=O)Nc2ccc(S(=O)(=O)Nc3nccnc3OC)cc2)cc1,x,n,n,x,6.2
O=C(NCCc1ccccc1)C1CCN(S(=O)(=O)c2cccnc2)CC1,22,n,n,n,n
SMILES,Candida biofilm,sEH inhibitor,sEH activator,MRP resist rev,MRP1 act
Cc1cccc(NC(=O)CSc2nc(-c3ccccc3)c(C#N)c(=O)[nH]2)c1C,x,n,n,x,9.1
N=C(CC1CC(=O)NC(=O)C1)C1=C(O)CCCC1=O,x,x,x,x,n
COC(=O)Cn1c(=NC(=O)c2ccc([N+](=O)[O-])s2)sc2cc(Br)ccc21,x,x,x,x,n
CCC(Sc1nc(-c2ccccc2)c(C#N)c(=O)[nH]1)C(=O)Nc1nnc(C)s1 (stereo not given),x,n,n,x,6.4
O=C(N/N=C1\CCCc2ccccc21)c1ccccc1[N+](=O)[O-],n,n,n,n,n
O=C(Oc1ccccc1C(=O)Nc1ccccc1)c1ccccc1Br,x,x,x,x,n
CCOC(=O)CCCCC(=O)c1[nH]c(=O)[nH]c1CSc1nc(-c2ccccc2)c(C#N)c(=O)[nH]1,n,n,n,n,6.4
CCn1c2ccccc2c2cc(NC(=O)CC(C)=O)ccc21,x,x,x,x,4.8
COc1ccc(OCCC(=O)OCC(=O)NCc2ccccc2)cc1,x,x,x,x,n

# Assay outcomes (PubChem)
